Source: PubChem BioAssay AID651820 (National Center for Advancing Translational Sciences (NCATS), 2012)
Out of some 340,000 compounds screened, about 12,000 (3.5%) were called active. Not shown: some 18% with an inconclusive outcome. The sample as a whole holds a higher share of actives than the screen did. Values without a mark were called inactive. Calls follow the shape of the dose curve; as a rule, active = well fitted inhibition curve with a large enough effect; inconclusive = small, poorly fitted or top-dose-only effect, or another doubt; inactive = no such curve, though single readings can be large or run the other way.

experiment: qHTS Assay for Inhibitors of Hepatitis C Virus (HCV); conditions: Huh7.5.1 HCVcc-Cre infection, luciferase reporter, 44 h; series mostly up to 41.8 µM; activity change, negative = inhibition: at the top concentration
Method in brief: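 Compounds are dispensed onto cells plated 4 h earlier at 1,000 per well, with HCVcc-Cre virus (about 0.5 moi) added next. Following 44 h of culture, luminescent signal is measured for 15 sec after 15 min with substrate at room temperature.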
% is scaled to controls: 0 for no effect and ±100 for the full control effect; potency is read from the fitted curve at half-maximal effect.

SMILES | activity change, negative = inhibition | Potency
CCOC(=O)c1sc(N)c(C#N)c1COC(=O)C1=COCCO1 | 4.34% | –
CCN(CC)S(=O)(=O)c1ccc(Cl)c(C(=O)NC(C)C(c2cccs2)N2CCCC2)c1 (stereo not drawn) | – | 14.1 µM (active)
COc1cccc(NC(=O)COc2cccnc2[N+](=O)[O-])c1 | -4.63% | –
COc1ccc(-c2nc3cc([N+](=O)[O-])ccc3o2)cc1OC | 13.9% | –
COc1cccc(OC)c1C(=O)NC(=S)N1C[C@H]2C[C@H](C1)c1cccc(=O)n1C2 | 24.9% | –
O=C(CC1SCCNC1=O)Nc1ccc(Cl)c(Cl)c1 (stereo not drawn) | 13.4% | –
Cc1ccc(Nc2nc(N3CCOCC3)nc(N3CCOCC3)n2)cc1Cl | 4.85% | –
O=c1[nH]c(CCl)nc2cc(-c3ccc(Cl)cc3)sc12 | – | 6.31 µM (active)
CC(=O)NCCC(=O)Nc1cc(S(=O)(=O)N2CCCCC2)ccc1Oc1cccc(C)c1 | -8.53% | –
Cc1cc(C)cc(-c2nnc(SCC(=O)NC3CC3)o2)c1 | 0.418% | –
Cc1n[nH]c(=O)c2c(NC(=O)CSc3ccccc3F)oc(C)c12 | -1.71% | –
O=c1[nH]c(SCc2cccc(F)c2)nc2ccccc12 | -6.28% | –
O=C(NNC(=O)C(O)c1ccccc1)NC1CCCCC1 (stereo not drawn) | 12.7% | –
CC1CCN(c2nc3c(c(=O)[nH]c(=O)n3C)n2CCCc2ccccc2)CC1 | 10.2% | –
COc1ccc(C(=O)Nc2ccc(NC(=O)C(C)C)nc2)cc1 | -18.4% | –
COc1ccccc1NC1=NC(c2ccc(Cl)cc2)N=C(N)N1 (stereo not drawn) | – | 10 µM (active)
CCOC(=O)CCC(NC(=O)c1ccc(CNc2nc3cc(C(F)(F)F)ccc3nc2C(=O)OCC)cc1)C(=O)OCC (stereo not drawn) | -22.8% | –
COc1ccc(C(=O)Nc2cc(S(=O)(=O)N3CCCC3)ccc2Cl)cc1 | -7.01% | –
CCOC(=O)c1c(C)nc2c(c1C)c(=O)oc1ccccc12 | 11.3% | –
O=C(COC(=O)COc1ccccc1F)Nc1cccc(S(=O)(=O)N2CCCCC2)c1 | 2.99% | –
O=C(NCCc1ccc(F)cc1)c1ccc(S(=O)(=O)N2CCCCC2)cc1 | -27.2% | –
CCOc1ccc(S(=O)(=O)N2CCCCC2)cc1NC(=O)CN1CCCC1c1cccs1 (stereo not drawn) | – | 4.47 µM (active)
O=C(CSC1=NS(=O)(=O)c2cc(F)ccc2N1)Nc1ccccc1F | 0.897% | –

SMILES | activity change, negative = inhibition | Potency
Cc1ccc(NC(=O)COC(=O)CN2CCCCCC2=O)c(C)c1 | 4.62% | –
CCN1CCN(CCNC(=O)c2ccc(/C=C3/Sc4ccccc4N(Cc4cccc(C)c4)C3=O)cc2)CC1 | – | 8.91 µM (active)
Cn1c(=O)c2c(nc(CN3CCOCC3)n2Cc2ccccc2)n(C)c1=O | 2.12% | –
O=C(NNC(=O)c1cc(S(=O)(=O)N2CCCCC2)ccc1Cl)c1ccccc1O | -11.9% | –
O=C(NCCN1CCN(Cc2ccccc2)CC1)c1cc2c(=O)[nH]c3ccccc3c2s1 | – | 12.6 µM (active)
O=C1CC[C@@H]2CC3(C[C@@H]4CCN1[C@H]24)Nc1cc([N+](=O)[O-])ccc1NC3=NC1CCCCC1 (stereo partly drawn) | 22.9% | –
O=C(Nc1ccccc1Cl)Nn1cnnc1 | 22.4% | –
Cc1nc2ccccc2c(C(=O)O)c1-c1ccccn1 | 9.5% | –
O=C(NNC(=O)c1ccc2ccccc2c1)c1ccc(Cl)cc1 | -4.02% | –
C/C(=N\NC(=O)Cc1ccc(Cl)cc1)c1ccccn1 | – | 7.08 µM (active)
Cc1ccc(C)c(C(=O)COC(=O)Cn2[nH]c(=O)c3ccccc3c2=O)c1 | – | inactive
COc1ccc(S(=O)(=O)N2CCN(c3cnccn3)CC2)cc1 | 16.3% | –
CN(C)CCNC(=O)/C(=C/c1cccc([N+](=O)[O-])c1)NC(=O)c1ccccc1 | 15.7% | –
COc1cccc(NC(=O)CN(C)CC(=O)c2c(N)n(Cc3ccccc3)c(=O)n(C)c2=O)c1 | 6.73% | –
Cc1cc(Nc2ccccc2)n(C(=O)c2ccc(N)cc2)n1 | – | 12.6 µM (active)
CC(C)CC1NC(=O)c2cc(Cl)ccc2-n2c1nc1ccccc1c2=O (stereo not drawn) | 11.4% | –
Oc1ccc2ccccc2c1N=Nc1nccs1 | – | 8.91 µM (active)
COc1ccc(-c2ccc3nnc(SCC(=O)Nc4ccc(NC(C)=O)cc4)n3n2)cc1 | -24.5% | –
O=C(OCCOc1ccccc1F)c1cc(S(=O)(=O)N2CCOCC2)ccc1F | -3.68% | –
CN(C(=O)c1cccc(NC(=O)Cc2ccc(NC(=O)C3CCCN(C(=O)C4CCCC4)C3)cc2)c1)C1CCC1 (stereo not drawn) | -26.3% [at 8.37 µM] | –
CC1CCCC(C)N1C(=O)COC(=O)COc1ccccc1C#N (stereo not drawn) | 0.641% | –
C[C@H](NS(=O)(=O)c1ccc(Cl)cc1)C(=O)OCC(=O)N1CCOCC1 | 9.77% | –
CC(=O)Nc1ccc(NC(=O)COC(=O)c2ccccc2C(=O)c2ccccc2)cc1 | 5.01% | –

SMILES | activity change, negative = inhibition | Potency
CCOc1ccc(C(=O)NC2CCN(C(=O)Nc3ccccc3OC)CC2)cc1 | 0.244% | –
CC1CCCCC1NC(=O)COc1ccc(C#N)cc1 (stereo not drawn) | 11.6% | –
O=C1C=C(NS(=O)(=O)c2ccccc2)C(=O)c2ccccc21 | -5.95% | –
Cc1ccc(NC(=O)C2CC2)cc1S(=O)(=O)N1CCOCC1 | 7.05% | –
Cc1ccc(-n2nc3c(=O)n(C(C)C(=O)NCc4ccc5c(c4)OCO5)nc(C)c3c2C)cc1 (stereo not drawn) | – | 11.2 µM (active)
CC(=O)c1c(OCC(=O)N(C)C2CCCCC2)ccc2c(C)cc(=O)oc12 | -5.03% | –
CCOC(=O)c1ccccc1OC(=O)Oc1ccccc1C(=O)OCC | -20.5% | –
CN(C(=O)c1cccc(NC(=O)Cc2ccc([N+](=O)[O-])cc2)c1)C1CCC1 | – | 3.16 µM (active)
CC(C)[C@@H](C(=O)OCC(=O)c1ccc2c(c1)NC(=O)CO2)N1C(=O)c2ccccc2C1=O | -2.05% | –
CCOc1cc(C=NNC(=O)CCCC(=O)NN=Cc2ccc(O)c(OCC)c2)ccc1O | 11.1% | –
Cc1ccc2c(c1)C1CN(C)CCC1N2C(=S)Nc1ccc(Cl)cc1Cl (stereo not drawn) | – | 14.1 µM (active)
Cc1cc(C)c(-c2c(O)c3ccccc3n(C)c2=O)c(C)c1 | – | 11.2 µM (active)
Cc1ccc(NS(=O)(=O)c2ccc3c(c2)n(C)c(=O)c(=O)n3C)c(C)c1 | 7.94% | –
COc1ccccc1OCc1ccc(C(=O)N2CCN(C)CC2)o1 | 10.2% | –
CC1CN(C(=O)c2ccc([N+](=O)[O-])s2)CC(C)O1 (stereo not drawn) | 26.4% | –
O=Cc1cn(Cc2ccccc2)nc1-c1cccnc1 | 5.66% | –
O=C(NCCC(=O)N1O[C@@H]2C=C[C@H]1C2)OCC1c2ccccc2-c2ccccc21 | -5.37% | –
CN(C(=O)CN1C(=O)NC(C)(CCc2ccccc2)C1=O)c1ccccc1 (stereo not drawn) | 16.1% | –
CC(c1nnc(SCC(=O)Nc2sccc2C#N)n1-c1ccc(Cl)cc1)N(C)C (stereo not drawn) | – | 22.4 µM (active)
Cc1ccc(S(=O)(=O)N2CCCCC2)cc1NC(=O)[C@@H]1CCCN1C(=O)c1cccs1 | -2.57% | –
CC(=O)Nc1ccc(Nc2c3ccccc3nc3ccccc23)cc1 | – | 7.08 µM (active)
COc1ccc(S(=O)(=O)N2CCN(C(=S)NCC3CCCO3)CC2)cc1OC (stereo not drawn) | -3% | –
